# Data: article PMC12136788
# Whole data set: some 24,000 sequences, median “enrichment r” near 0.99, cut for the highest 2% near 3.7. The entries come from a sample that favours the highest values as a whole.
# T1: UNK ZnF1-3 (human, UniProt Q9C0B0 31-174)
# T1 sequence: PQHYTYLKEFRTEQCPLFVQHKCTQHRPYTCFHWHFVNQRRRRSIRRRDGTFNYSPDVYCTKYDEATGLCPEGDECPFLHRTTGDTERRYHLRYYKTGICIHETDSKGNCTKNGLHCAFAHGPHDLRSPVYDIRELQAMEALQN
# B1: chr7:40134317:40134318:+_ENSG00000065883_ENST00000340829|hu_mus|FALSE|FALSE (ssRNA)
# RNA: GGGAGUUCUACAGUCCGACGAUCGGAAGGGUCAUUGCUGUUUGUGAGGACUGUGAUAGGACCAUGGCUAUAUUCAAAUCUAUGGUCCUUGUCUCCACUAAACAACAUGGGACCAGCAUUGAGGUAAAUGUCUCCAUAUCCAGCCAACAGAGGAUUGAGCAUCA
# B2: chr11:61557309:61557310:-_ENSG00000134825_ENST00000537328|hu_mus|FALSE|FALSE (ssRNA)
# RNA: GGGAGUUCUACAGUCCGACGAUCGAUGCCAACCCAGAGCAGGAGGAAGAGGACUCCAAAGCCCAUGAAGAGUGAGGCCACCAAGGAGAUGAGGAGCUCUUUGUAAAUAUCGCGUGUGUACUUGGUAGAGGUGACCUCGUAAACCAACAGAGGAUUGAGCAUCA
# B3: chr17:60744165:60744166:+_ENSG00000011028_ENST00000303375|hu_mus|FALSE|FALSE (ssRNA)
# RNA: GGGAGUUCUACAGUCCGACGAUCGUUGAGGUACUUGAGGGGUGAGUUGUCUGACCACUGCCAGCCUCCACUGGUAUCCAGGUCAUUAAGGCCAAUCCAUAGCGUGGAGCUGUAGCCCGUGAGGAGCCCGUUGAUGUAGGUCUGCAACAGAGGAUUGAGCAUCA
# B4: chr4:25749455:25749456:-_ENSG00000091490_ENST00000264868|hu_hu|hu_hu_hu_mus_False|48_68 (ssRNA)
# RNA: GGGAGUUCUACAGUCCGACGAUCGCACUAUGACCUCUAGAAAAAUCCACAGGGGGAAAAAAUGUAAACCAAUUUACAAUGUUAUCGCCCUCCCUGCGUGUGGAGUGUUUGUCUCAAGGCUCCUUCUAGCUGCUGGAUUUGGGACAACAGAGGAUUGAGCAUCA
# B5: chr17:25064881:25064882:-_ENSMUSG00000024163_ENSMUST00000117509|mus_mus|FALSE|FALSE (ssRNA)
# RNA: GGGAGUUCUACAGUCCGACGAUCAUAAUGUUCUACCUGGAUCUGGAGUUCUUUCUUCUCUUGUUCCAAGGCAUCUUCAAAUUCGAUGAAUUUCUCCUCGGCCUGUUUGCGCAGCGCCUUCUCGCGCUCGUAUUGCGUGAGCAGCAACAGAGGAUUGAGCAUCA
# B6: chr3:51263940:51263941:+_ENSMUSG00000063273_ENSMUST00000029303|mus_hu|FALSE|FALSE (ssRNA)
# RNA: GGGAGUUCUACAGUCCGACGAUCGUAAAAUGGAUGCUGUCGAAGUACAUCUUCUAGUUUUAAUAAGUCCACAUAUGAUCUAAGGGUAAUCUUCCUCAUACAGUAUGUAUGAAAGUCAAACUGGUCAUCAGUGAUUUCUAUAAACAACAGAGGAUUGAGCAUCA
# B7: 136207635_136207755_6660_3pUTR_ENSMUSG00000028664_ENSMUST00000105845|mouse|control|control (ssRNA)
# RNA: GGGAGUUCUACAGUCCGACGAUCGUAUAAGUGUUCUCUGCUACUCUUGUGUCUGCUCAGAAGCAGUGGGUCUAGCACUAAGGAUGUCACUAUUGACCAUAACUUCUUUCCUAGAGAUAAGGUCUUAUGUGGCCCAGGCUGGCUCAACAGAGGAUUGAGCAUCA
# B8: chr6:114281168:114281169:-_ENSG00000196591_ENST00000368632|hu_hu|hu_hu_hu_mus_True|8_108 (ssRNA)
# RNA: GGGAGUUCUACAGUCCGACGAUCUUCCAUUUUUCUGUAUAAACCAUAAUUUAGCAGCAAGUUAUGAGUCAUCCGGAUUCUAUGAGGCUUCAUGGGAUGACCCUGGCCAUAAUAAUAAUUGCCAAUAUCACAGAUUCAGUAGUACAACAGAGGAUUGAGCAUCA
# B9: 61064472_61067304_1030_3pUTR_ENSG00000119541_ENST00000238497|human|control|control (ssRNA)
# RNA: GGGAGUUCUACAGUCCGACGAUCUUCGUUUCUCAAAUCUUCGCCUAAUGGCAGAAUCCAGAACCCAGGGUAUAUUUGUAGCUCCCAGAACCAAAAUUCCAUCAUUGUCUACACCAACCCCUUGCAUUUGCACUAGGAACUCCGCAACAGAGGAUUGAGCAUCA
# B10: chr1:135034296:135034297:+_ENSMUSG00000046062_ENSMUST00000052529|mus_hu|FALSE|FALSE (ssRNA)
# RNA: GGGAGUUCUACAGUCCGACGAUCUAGCCUAACAUAGACAGGCCAAAUCAUUGAAAUAAAAAAAAUAUAGAAAAACAUAAAAGCCCAUUAACUUCUGAAUUUUGGGAAAGAAACAAGAAAGAGCCCAAAGUUUUCAGAUAGGCACAACAGAGGAUUGAGCAUCA
# B11: 14087313_14087433_2671_3pUTR_ENSG00000147862_ENST00000380959|human|control|control (ssRNA)
# RNA: GGGAGUUCUACAGUCCGACGAUCGGGAAAAUAAAUUCGUUCAAAAUUAUUUUAAAUUCUUUUUAAUCCCCUCAAUUUAGAGUCCAAGGGCUGAAGGACUUAUAAUCAUGAUUCCCCUUUAGAUAUAAAUUUAUAAAUUGCACUCAACAGAGGAUUGAGCAUCA
# B12: chr20:33097842:33097843:+_ENSG00000078747_ENST00000374864|hu_hu|motif|central (ssRNA)
# RNA: GGGAGUUCUACAGUCCGACGAUCAAAAAUAUUAAAUAGCCAAGCCCUAUAGAACUAGGGCCAGGGCUACUUCAAAUAUAACGGUUCUGUAUUUUAAAAAUAUAGGGCAGAAAGCCUUUUGGGUGAUAUUUAUAUAUUUUCACACAACAGAGGAUUGAGCAUCA
# B13: chr10:114190419:114190420:-_ENSG00000023041_ENST00000369405|hu_hu|FALSE|FALSE (ssRNA)
# RNA: GGGAGUUCUACAGUCCGACGAUCGGGCAGGAAUUCAAAGGCAUAUGCAGAAUGGCUUCUCCAUUUCAAAAUGGUAAUAAAAAUAUUUAAAUCAUGGCACUAGGGCACCUUUGAGGAAAAGAACAUCUUAACCAGAGUAGGCUCCAACAGAGGAUUGAGCAUCA
# B14: chr2:55200753:55200754:-_ENSG00000115310_ENST00000317610|hu_hu|motif|central (ssRNA)
# RNA: GGGAGUUCUACAGUCCGACGAUCUUGGAUUUUAGCCAUAGCAUCUUUAACAUUCUUAUUUGCAAGUCCUAGAUAAUGAUCGGUCUGUGCCUGAUGCCGUUCAUAAAUAACAGGAACACUGAAGAGUGAAAUGAGAGCCAAAAUCAACAGAGGAUUGAGCAUCA
# B15: chr1:53517203:53517204:+_ENSG00000116171_ENST00000408941|hu_mus|FALSE|FALSE (ssRNA)
# RNA: GGGAGUUCUACAGUCCGACGAUCUCAGGAAGAGCUGUUUUAAUUUUCUUUUUAAAUCUUCCAAAAGCAUAUUUUUAUCCCAAACCUAAAUUAUAACAAAUAGCAUUAGAAUUAGAAAAACUUGGAAGAAAGAUAAAUGCAGACCAACAGAGGAUUGAGCAUCA
# B16: chr5:180275300:180275301:-_ENSG00000196670_ENST00000512132|hu_mus|motif|central (ssRNA)
# RNA: GGGAGUUCUACAGUCCGACGAUCAGUUGUGAUCUUCCUACCACAAACCAUUACUGUUAAGUCUAUAAUUCAUGACCCACGGAUAAACUGAUAUUCCCUGAAACCAUCCUCUCCCUGAAUUUGCCUGUUGGAGGCCCUUCUUGGCAACAGAGGAUUGAGCAUCA
# B17: chr15:81824118:81824119:-_ENSMUSG00000022472_ENSMUST00000152227|mus_mus|motif|central (ssRNA)
# RNA: GGGAGUUCUACAGUCCGACGAUCGAAGGGAACCUUAAGGUCCCUCUGGAAUCUGGAGUCUAGAUCAUAGACUUCGGGGCGGUUGCUGCCCAUGAAAUCCUAGCAGCAUAUCAUUAAGAAAACGCCCACUCACACCCCAACCACCAACAGAGGAUUGAGCAUCA
# B18: chr6:38652254:38652255:-_ENSG00000124767_ENST00000373365|hu_hu|hu_hu_hu_mus_False|1_78 (ssRNA)
# RNA: GGGAGUUCUACAGUCCGACGAUCCGAGAACUUCAUAGCAGGGAAGUCAAGCUUCUGGAUUAGCGUCAGUCCAAGAACCCUCGUAUAAAAAUCCAGGGACUUCUUAGGAUCCUUAAUUCUUAGCAUCGUUUGCUGCAAUAGAAACAACAGAGGAUUGAGCAUCA
# B19: chr11:60965389:60965390:-_ENSMUSG00000042506_ENSMUST00000041683|mus_hu|FALSE|FALSE (ssRNA)
# RNA: GGGAGUUCUACAGUCCGACGAUCCAGCUCCUCAAAAUGGAAGGGGAAAGGAAGAGUAAACAUCUUGGUAAAUAAAGUCUCCAACCACAGCACAGUCAUUGGAAUUUUUUUCUUCAUUUUUAUUUUCAAACUUACAGUAAACAACAACAGAGGAUUGAGCAUCA
# B20: chr17:73267850:73267851:+_ENSMUSG00000024063_ENSMUST00000024857|mus_mus|FALSE|FALSE (ssRNA)
# RNA: GGGAGUUCUACAGUCCGACGAUCGAAAUAUACAGACAUGAAGUCCUAGGGGAGGCUGACCCACGCCCUUGUGAUUAAGAAAAACAAAACAAAACAAAACAAACAAACAAACAAAAAAAAACCAGUCACUGAGUCCUGAAUGAGCAACAGAGGAUUGAGCAUCA
# Biological target: T1, UNK ZnF1-3
# Experiment: nsRBNS (natural sequence RNA bind-n-seq); RBNS binding buffer (assumed for nsRBNS): 25 mM Tris pH 7.5, 150 mM KCl, 3 mM MgCl2, 0.01% Triton X-100, 500 ug/ml BSA, 20 U/ml SUPERase-In, 4 C; UNK is unkempt and MSI1 is Musashi-1; names of the RNAs are library labels; protein concentration not given here; high values mean tight binding
row,Binder,binding signal [enrichment R]
1,B1,0.887
2,B2,2.5
3,B3,1.03
4,B4,1.03
5,B5,0.355
6,B6,0.873
7,B7,0.733
8,B8,1.03
9,B9,1.29
10,B10,11.8
11,B11,4.87
12,B12,0.982
13,B13,4.18
14,B14,1.53
15,B15,1.47
16,B16,0.806
17,B17,1.07
18,B18,1.08
19,B19,2
20,B20,4.8
